Results on 30 molecules are retold here after publication PMC5540273 (PLoS ONE, 2017).

One assay has as its system T1, JNK2.
T1 construct: gene MAPK9

A further assay has as its system T2, JNK3.
T2 construct: gene MAPK10

The subject of assay [1] is JAK2(JH1domain-catalytic).
For another assay, the system named is T3, LZK.
T3 construct: gene MAP3K13

A further assay relates to T4, LOK.
T4 construct: gene STK10

A further assay concerns T5, MEK4.
T5 construct: gene MAP2K4

Assay [2] relates to JAK3(JH1domain-catalytic).
Another assay deals with T6, MEK2.
T6 construct: gene MAP2K2
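Also: kd values determined as follow-up on hits from a single-replicate KINOMEscan panel screen.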

The term Kd denotes the constant that tells how readily two partners part at equilibrium. Lower therefore signals a tighter complex. Consider `Cc1ccc(NC(=O)Nc2ccccc2F)cc1-c1ccc(C(=O)Nc2ccncc2)cc1` [GSK1398477], for which, in the assay with KIT, the affinity, expressed as Kd, was 450 nM. In other words, the sub-micromolar range. Regarding `Cc1ccc(NC(=O)c2ccc(Cl)cc2)cc1-c1ccc(C(=O)Nc2ccncc2)cc1` [GSK1398467], the Kd with KIT was 170 nM; with LRRK2, > 10000 nM; in the assay on MARK2 it was > 10000 nM. With `Fc1ccc(-c2nn3cccc(F)c3c2-c2ccncc2)cc1` [GW475620], the figures for the Kd in the assay on JNK2 and with JNK3 were 230 nM and 58 nM, respectively. In turn, `Cn1cncc1C(=O)NC1CCN(c2ccnc(Nc3ccc(F)cc3)n2)C1` (centres unmarked) [GSK1379717] displayed a Kd in [1] of 1500 nM.

Take `CC(=O)c1c(C)c2cnc(Nc3ccc(N4CCNCC4)cn3)nc2n(C2CCCC2)c1=O`: the Kd in the assay with LIMK2 and with LZK was > 10000 nM each time. For `CS(=O)(=O)Cc1ccc(Nc2nccc(-c3c(-c4cccc(NC(=O)C5CCCCC5)c4)nn4ncccc34)n2)cc1` [GSK350559], the Kd in the assay on KIT came out at 110 nM; in the assay with LOK, 360 nM. For `c1ccc(-c2ccnc3[nH]ccc23)cc1` [SB-693578], the Kd in the assay with MARK1 is > 10000 nM. Turning to `Nc1nccc(-c2c(-c3ccc(F)cc3)ncn2C2CCN(Cc3ccccc3)CC2)n1` [SB-219980], the Kd in the assay with JNK2 worked out at 43 nM; in the assay on JNK3 it was 31 nM. `O=C(Nc1n[nH]c2nc(-c3cccs3)c(Br)cc12)C1CC1` [SB-735297]: the Kd in the assay with MEK4 is > 10000 nM. For `COc1cccc(C2=C(Nc3cc(Cl)c(O)c(Cl)c3)C(=O)NC2=O)c1` [SB-390767], the figures for the Kd (in [2]; in the assay on LTK) were 120 nM and > 10000 nM, respectively. As to `CNC(=O)c1ccc(C)c(-n2c(C)cc(OCc3ccc(F)cc3F)c(Br)c2=O)c1`, the Kd in the assay on JNK2 and with JNK3 was > 10000 nM in each case.

For the molecule `COc1ccc(-c2coc3ccc(-c4nnc(C)o4)cc23)cc1`, the Kd in the assay on MARK1 and in the assay on MARK4 was > 10000 nM throughout. On to `CNCc1ccc2nc(NC(=O)c3ccc(C(C)(C)C)cc3)cn2c1`, for which the Kd in the assay on MAP3K15 is 3800 nM. As for `Fc1ccc(-c2nc3n(c2-c2ccncc2)CCS3)cc1` [GI98581], the Kd in the assay on JNK2 is 270 nM; in the assay on JNK3, 57 nM. Consider `COc1ccc2cc(-c3nc(-c4ccccc4C(C)C)[nH]c3-c3ccncc3)ccc2c1` [SB-660566], for which, in [1], the equilibrium dissociation constant (Kd) was > 10000 nM. As to `Cc1ccccc1Cn1ccn2c(=O)cc(N3CCOCC3)nc12` [GSK2269905], the Kd in the assay on MARK1 and in the assay on MARK4 was > 10000 nM each time.

In the case of `CCc1ccc(-c2ccc3c(c2)-c2n[nH]cc2S(=O)(=O)N3C)cc1`, the Kd in the assay with MEK2 was > 10000 nM. Consider `Cc1ccc(NC(=O)Nc2ccccc2)cc1-c1ccc(C(=O)Nc2ccncc2)cc1` [GSK1398471], for which binding in the assay with KIT was put at a Kd of 140 nM. Still for that read-out and setting: then `Cc1ccc(NC(=O)Nc2ccc(Cl)c(C(F)(F)F)c2)cc1-c1ccc(C(=O)Nc2ccncc2)cc1` [GSK1398470], with 560 nM. For the molecule `CCCCc1nn2ncccc2c1-c1ccnc(NC2CC2)n1` [GW684374], the Kd came out at 1300 nM with JNK2 and 740 nM in the assay with JNK3. For `COc1ccc(Nc2nccc(N3CCC(NC(=O)c4cc5ccccc5s4)C3)n2)cc1` (centres unmarked) [GSK1379738], the Kd was 1800 nM in [1] and > 10000 nM in the assay on MAK. On to `Nc1cccc(-c2ccc3c(N)n[nH]c3c2)n1` [GSK2192730], for which, in assay [1], the Kd is > 10000 nM. For the molecule `COc1cccc(NC(=O)Nc2ccc(C)c(-c3ccc(C(=O)Nc4ccncc4)cc3)c2)c1` [GSK1398474], the Kd with KIT is 73 nM; with LYN, 4400 nM; in the assay with MAK it was > 10000 nM; in the assay with MARK1, > 10000 nM. Take `Fc1ccc(-c2nc[nH]c2-c2ccncc2)cc1` [SB-217360]: the equilibrium dissociation constant (Kd) with JNK2 was found to be 85 nM; in the assay on JNK3, 11 nM. In the assay on KIT, `Cc1cnc(N)c(/C=C/c2cncc(C(=O)NCCc3ccc(Cl)cc3Cl)c2)c1.Cl` [GSK190937] showed a Kd of 150 nM. Turning to `O=c1cc(N2CCOCC2)nc2n(Cc3ccccc3F)ccn12` [GSK2297428], the Kd with MARK1 was > 10000 nM. As for `Cc1c(Cn2c(C)c(C)n3c(=O)cc(N4CCOCC4)nc23)cccc1C(F)(F)F` [GSK2328680], in the assay on LATS1, the Kd was > 10000 nM.

With `CCn1c(-c2c(N)noc2C)nc2cnccc21` [SB-737856], the Kd in the assay on LIMK2 was > 10000 nM. With `Cc1ccc(NC(=O)Nc2ccc(Cl)cc2)cc1-c1ccc(C(=O)Nc2ccncc2)cc1` [GSK1398472], the Kd with KIT is 140 nM. As to `COc1ccc(Nc2nccc(N3CCC(NC(=O)C(C)c4ccc(Cl)cc4)CC3)n2)cc1` (centres unmarked) [GSK1379812], in the assay with LATS2, the Kd is > 10000 nM.
